Test in all cases: DAPPL (digital affinity profiling via proximity ligation, sequencing); 10 mM Tris-HCl pH 7.5, 50 mM NaCl, 1 mM DTT, 4% glycerol, room temperature, 30 min; GST-TFs on glutathione beads, 16-mer random dsDNA library, 0.1% formaldehyde crosslink after washing; high values mean tight binding
Common to all, as to conditions: protein: recombinant; tags: N-terminal GST; dsDNA, one strand shown

The target of one experiment is T1, SPIC (Homo sapiens, UniProt Q8N5J4 1-248).
T1 sequence: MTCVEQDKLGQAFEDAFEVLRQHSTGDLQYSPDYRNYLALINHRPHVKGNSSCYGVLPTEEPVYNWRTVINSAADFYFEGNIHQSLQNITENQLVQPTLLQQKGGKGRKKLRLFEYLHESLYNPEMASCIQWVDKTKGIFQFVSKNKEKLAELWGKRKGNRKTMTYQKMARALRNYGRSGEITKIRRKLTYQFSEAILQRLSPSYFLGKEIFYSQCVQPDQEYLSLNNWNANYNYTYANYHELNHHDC
In short, it runs like this:
(§1)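 Binding signal is given per hexamer as its read frequency for a factor divided by its frequency in the tag-only sample. GST-fused human transcription factors were expressed in yeast, captured on glutathione beads, barcoded with DNA and pooled with that sample, then incubated with 200 nmole of a 16-mer random double-stranded DNA library in Tris/NaCl/DTT/glycerol buffer for 30 min at room temperature. The pools were then washed, crosslinked, proximity-ligated, amplified by PCR and sequenced on an Illumina NextSeq500.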

The next experiment addresses ELF4 (Homo sapiens, UniProt Q99607 1-663). In short, it runs like this:
as §1

The next experiment has as its target T2, ELF3 (Homo sapiens, UniProt P78545 1-371).
T2 sequence: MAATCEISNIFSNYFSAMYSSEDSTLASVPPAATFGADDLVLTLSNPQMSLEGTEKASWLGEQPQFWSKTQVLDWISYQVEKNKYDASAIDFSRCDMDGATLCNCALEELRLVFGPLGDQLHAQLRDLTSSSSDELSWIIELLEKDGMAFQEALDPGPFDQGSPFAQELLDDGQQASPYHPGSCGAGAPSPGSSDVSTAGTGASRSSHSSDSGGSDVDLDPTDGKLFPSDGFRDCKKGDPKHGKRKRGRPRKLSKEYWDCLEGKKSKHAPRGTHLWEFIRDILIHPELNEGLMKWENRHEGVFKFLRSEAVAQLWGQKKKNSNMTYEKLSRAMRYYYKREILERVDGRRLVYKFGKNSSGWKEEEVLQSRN
In short, it runs like this: as §1

The target in the next experiment is CRX (Homo sapiens, UniProt O43186 1-299). In a few lines:
as §1

The next experiment has as its target ETV1 (Homo sapiens, UniProt P50549 1-477). In a few lines: as §1
A further experiment deals with T3, ELK1 (Homo sapiens, UniProt P19419 1-428).
T3 sequence: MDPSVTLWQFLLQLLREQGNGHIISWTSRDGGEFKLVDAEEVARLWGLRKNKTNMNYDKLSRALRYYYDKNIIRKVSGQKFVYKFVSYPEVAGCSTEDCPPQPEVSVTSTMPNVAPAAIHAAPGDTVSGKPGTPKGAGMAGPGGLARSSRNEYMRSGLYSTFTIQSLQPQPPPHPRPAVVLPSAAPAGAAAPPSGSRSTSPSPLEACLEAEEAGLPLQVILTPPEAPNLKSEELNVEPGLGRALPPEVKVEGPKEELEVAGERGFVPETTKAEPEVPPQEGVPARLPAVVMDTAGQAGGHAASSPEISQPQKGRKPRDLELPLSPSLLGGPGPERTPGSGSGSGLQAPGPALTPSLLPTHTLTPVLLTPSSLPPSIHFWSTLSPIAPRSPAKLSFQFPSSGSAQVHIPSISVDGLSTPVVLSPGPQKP
In a few lines: as §1

The target in another experiment is T4, GABPA (Homo sapiens, UniProt Q06546 1-454).
T4 sequence: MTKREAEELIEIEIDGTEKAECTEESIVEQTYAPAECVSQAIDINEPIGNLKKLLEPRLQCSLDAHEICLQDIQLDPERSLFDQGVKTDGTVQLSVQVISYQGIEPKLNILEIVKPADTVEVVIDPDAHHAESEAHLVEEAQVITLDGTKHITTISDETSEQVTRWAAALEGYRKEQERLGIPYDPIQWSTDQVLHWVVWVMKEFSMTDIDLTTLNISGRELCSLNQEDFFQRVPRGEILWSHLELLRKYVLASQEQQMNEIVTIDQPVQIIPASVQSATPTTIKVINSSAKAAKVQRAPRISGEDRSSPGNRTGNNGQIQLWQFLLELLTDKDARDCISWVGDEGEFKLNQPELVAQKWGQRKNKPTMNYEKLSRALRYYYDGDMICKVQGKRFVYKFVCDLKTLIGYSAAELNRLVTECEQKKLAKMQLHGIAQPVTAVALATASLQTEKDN
In a few lines:
as §1

For another experiment, the target named is SPI1 (Homo sapiens, UniProt P17947 1-270). In short, it runs like this: as §1
Another experiment has as its target T5, ELK3 (Homo sapiens, UniProt P41970 1-407).
T5 sequence: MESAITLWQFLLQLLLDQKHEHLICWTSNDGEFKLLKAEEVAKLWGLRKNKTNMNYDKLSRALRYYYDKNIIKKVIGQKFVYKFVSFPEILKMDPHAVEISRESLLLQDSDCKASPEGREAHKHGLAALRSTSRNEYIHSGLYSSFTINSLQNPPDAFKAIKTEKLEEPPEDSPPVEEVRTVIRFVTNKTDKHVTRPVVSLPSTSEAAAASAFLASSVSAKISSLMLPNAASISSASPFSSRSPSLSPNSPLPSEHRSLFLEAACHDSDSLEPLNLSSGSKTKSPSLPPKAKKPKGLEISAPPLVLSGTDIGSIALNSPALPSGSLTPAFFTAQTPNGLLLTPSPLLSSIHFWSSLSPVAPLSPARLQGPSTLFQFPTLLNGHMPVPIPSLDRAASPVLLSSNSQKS
In a few lines:
as §1

In a further experiment the target is T6, ETV2 (Homo sapiens, UniProt O00321 1-342).
T6 sequence: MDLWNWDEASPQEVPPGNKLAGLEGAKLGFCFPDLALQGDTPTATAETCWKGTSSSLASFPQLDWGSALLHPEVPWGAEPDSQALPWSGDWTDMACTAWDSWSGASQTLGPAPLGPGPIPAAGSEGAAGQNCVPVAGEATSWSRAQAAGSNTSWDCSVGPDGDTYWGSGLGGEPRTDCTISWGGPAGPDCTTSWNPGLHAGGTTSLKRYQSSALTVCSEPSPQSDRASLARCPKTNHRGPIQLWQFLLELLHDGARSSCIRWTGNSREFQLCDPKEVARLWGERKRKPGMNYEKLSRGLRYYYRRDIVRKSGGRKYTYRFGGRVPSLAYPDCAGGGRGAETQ
In short, it runs like this: as §1

The target of another experiment is T7, ERF (Homo sapiens, UniProt P50548 1-548).
T7 sequence: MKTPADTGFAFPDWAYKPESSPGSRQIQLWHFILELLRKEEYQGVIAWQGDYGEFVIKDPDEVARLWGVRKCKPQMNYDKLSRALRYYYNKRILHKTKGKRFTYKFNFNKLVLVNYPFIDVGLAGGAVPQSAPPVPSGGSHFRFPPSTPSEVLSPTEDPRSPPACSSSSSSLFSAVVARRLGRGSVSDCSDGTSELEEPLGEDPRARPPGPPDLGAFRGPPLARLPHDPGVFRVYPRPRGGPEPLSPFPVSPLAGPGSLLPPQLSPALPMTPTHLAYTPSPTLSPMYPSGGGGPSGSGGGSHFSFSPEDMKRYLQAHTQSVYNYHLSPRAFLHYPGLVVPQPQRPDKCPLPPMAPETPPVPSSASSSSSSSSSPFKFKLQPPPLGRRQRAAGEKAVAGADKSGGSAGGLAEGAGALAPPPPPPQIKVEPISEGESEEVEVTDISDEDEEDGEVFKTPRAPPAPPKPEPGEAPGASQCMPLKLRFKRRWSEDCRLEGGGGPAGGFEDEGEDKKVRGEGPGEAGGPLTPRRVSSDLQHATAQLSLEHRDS
In short, it runs like this: as §1

A further experiment deals with T8, ETS2 (Homo sapiens, UniProt P15036 1-469).
T8 sequence: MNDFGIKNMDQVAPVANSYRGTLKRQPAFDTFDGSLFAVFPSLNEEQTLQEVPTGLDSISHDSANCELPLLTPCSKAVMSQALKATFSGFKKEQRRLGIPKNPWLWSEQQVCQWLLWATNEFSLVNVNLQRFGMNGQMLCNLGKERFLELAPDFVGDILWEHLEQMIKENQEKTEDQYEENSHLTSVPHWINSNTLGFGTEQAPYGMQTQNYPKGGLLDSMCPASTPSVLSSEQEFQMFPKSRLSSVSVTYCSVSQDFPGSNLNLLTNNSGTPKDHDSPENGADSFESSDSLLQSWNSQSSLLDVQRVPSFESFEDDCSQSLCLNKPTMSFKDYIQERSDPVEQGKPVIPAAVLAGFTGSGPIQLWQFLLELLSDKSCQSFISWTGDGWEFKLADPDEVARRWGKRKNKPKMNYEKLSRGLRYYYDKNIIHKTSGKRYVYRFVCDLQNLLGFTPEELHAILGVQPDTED
In a few lines:
as §1

In another experiment the target is T9, ETV7 (Homo sapiens, UniProt Q9Y603 1-341).
T9 sequence: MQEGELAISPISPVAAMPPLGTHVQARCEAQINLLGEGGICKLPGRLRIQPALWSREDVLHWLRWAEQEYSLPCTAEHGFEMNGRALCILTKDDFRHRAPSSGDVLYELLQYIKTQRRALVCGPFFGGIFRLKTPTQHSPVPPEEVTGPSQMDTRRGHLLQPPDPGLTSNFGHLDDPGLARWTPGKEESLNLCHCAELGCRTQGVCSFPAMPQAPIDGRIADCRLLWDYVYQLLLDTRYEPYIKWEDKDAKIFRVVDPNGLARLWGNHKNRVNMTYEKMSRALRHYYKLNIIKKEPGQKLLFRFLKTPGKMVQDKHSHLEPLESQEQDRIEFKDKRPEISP
In short, it runs like this:
as §1

Another experiment concerns the target T10, ELF5 (Homo sapiens, UniProt Q9UKW6-2 1-255).
T10 sequence: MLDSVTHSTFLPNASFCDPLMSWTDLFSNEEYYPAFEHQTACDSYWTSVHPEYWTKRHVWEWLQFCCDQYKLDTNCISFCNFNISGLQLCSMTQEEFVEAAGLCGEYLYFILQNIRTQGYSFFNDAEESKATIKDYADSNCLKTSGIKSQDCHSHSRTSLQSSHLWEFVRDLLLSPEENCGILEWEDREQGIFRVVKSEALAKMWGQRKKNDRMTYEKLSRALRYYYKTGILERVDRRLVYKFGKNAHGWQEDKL
In short, it runs like this: as §1

In another experiment the target is T11, ETV3 (Homo sapiens, UniProt P41162-2 1-143).
T11 sequence: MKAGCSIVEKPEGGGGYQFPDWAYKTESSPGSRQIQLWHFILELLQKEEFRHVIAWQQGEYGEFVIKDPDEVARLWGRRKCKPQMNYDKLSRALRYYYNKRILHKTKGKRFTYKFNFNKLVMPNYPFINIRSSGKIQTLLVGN
In a few lines: as §1

Chain of ELF4 (Q99607 whole entry): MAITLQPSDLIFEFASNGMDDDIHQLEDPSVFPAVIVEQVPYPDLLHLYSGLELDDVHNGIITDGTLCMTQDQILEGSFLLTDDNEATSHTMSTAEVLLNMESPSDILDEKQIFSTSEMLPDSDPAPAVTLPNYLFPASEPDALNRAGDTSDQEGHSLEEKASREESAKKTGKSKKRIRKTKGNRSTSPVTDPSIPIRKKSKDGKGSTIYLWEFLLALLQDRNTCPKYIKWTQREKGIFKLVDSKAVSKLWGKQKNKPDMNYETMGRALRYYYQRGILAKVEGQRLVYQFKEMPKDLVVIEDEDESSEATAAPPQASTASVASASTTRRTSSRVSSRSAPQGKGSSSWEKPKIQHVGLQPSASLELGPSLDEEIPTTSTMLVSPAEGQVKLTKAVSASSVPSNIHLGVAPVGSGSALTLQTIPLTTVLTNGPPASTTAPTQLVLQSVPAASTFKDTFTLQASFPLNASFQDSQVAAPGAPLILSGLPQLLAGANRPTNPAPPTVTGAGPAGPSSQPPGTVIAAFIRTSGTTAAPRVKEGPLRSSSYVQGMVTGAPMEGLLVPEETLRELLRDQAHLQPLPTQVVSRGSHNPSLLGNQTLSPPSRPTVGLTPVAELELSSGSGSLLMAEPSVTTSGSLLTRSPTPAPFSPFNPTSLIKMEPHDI
Chain of ETV1 (P50549 whole entry): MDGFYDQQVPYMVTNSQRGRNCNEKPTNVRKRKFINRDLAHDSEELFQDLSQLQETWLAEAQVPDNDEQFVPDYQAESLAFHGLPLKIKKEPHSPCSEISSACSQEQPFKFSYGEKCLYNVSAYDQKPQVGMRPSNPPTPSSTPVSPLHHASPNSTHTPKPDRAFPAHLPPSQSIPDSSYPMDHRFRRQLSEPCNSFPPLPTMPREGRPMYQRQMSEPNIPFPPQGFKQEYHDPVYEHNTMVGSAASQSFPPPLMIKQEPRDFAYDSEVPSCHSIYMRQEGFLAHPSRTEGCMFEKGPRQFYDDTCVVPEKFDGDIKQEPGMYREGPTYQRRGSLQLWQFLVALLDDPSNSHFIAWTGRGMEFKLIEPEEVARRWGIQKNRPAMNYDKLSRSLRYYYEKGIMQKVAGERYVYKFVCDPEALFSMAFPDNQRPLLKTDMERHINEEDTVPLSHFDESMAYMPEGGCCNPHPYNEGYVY
Chain of CRX (O43186 whole entry): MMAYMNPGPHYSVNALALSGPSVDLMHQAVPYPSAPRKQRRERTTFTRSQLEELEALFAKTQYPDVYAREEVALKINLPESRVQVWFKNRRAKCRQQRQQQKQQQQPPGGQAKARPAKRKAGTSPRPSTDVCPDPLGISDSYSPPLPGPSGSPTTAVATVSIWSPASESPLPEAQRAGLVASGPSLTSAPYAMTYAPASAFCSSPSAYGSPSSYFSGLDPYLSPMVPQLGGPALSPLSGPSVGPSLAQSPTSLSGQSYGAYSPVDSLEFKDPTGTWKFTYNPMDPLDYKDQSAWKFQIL

On to CTAAGG, for which the binding signal with SPIC was 1.06 fold enrichment (6-mer frequency, TF over GST control); in the experiment with ELF4, 1.02 fold enrichment (6-mer frequency, TF over GST control); with ELF3, 1.02 fold enrichment (6-mer frequency, TF over GST control); with CRX, 1.12 fold enrichment (6-mer frequency, TF over GST control); with ETV1 it was 1.01 fold enrichment (6-mer frequency, TF over GST control).
For the sequence ACCTGT, the binding signal is 1.05 fold enrichment (6-mer frequency, TF over GST control) in the experiment with ELK1; 1 fold enrichment (6-mer frequency, TF over GST control) with GABPA; 1.01 fold enrichment (6-mer frequency, TF over GST control) in the experiment with SPI1; 1.12 fold enrichment (6-mer frequency, TF over GST control) with ELK3; 1.06 fold enrichment (6-mer frequency, TF over GST control) with SPIC; 1.06 fold enrichment (6-mer frequency, TF over GST control) in the experiment with ELF4. Further, the binding signal with ETV2 was 1.04 fold enrichment (6-mer frequency, TF over GST control); in the experiment with ETV1, 1.02 fold enrichment (6-mer frequency, TF over GST control); with ERF, 1.08 fold enrichment (6-mer frequency, TF over GST control); in the experiment with ETS2 it was 1.04 fold enrichment (6-mer frequency, TF over GST control); with ETV7 it was 1.07 fold enrichment (6-mer frequency, TF over GST control); with ELF5 it was 1.04 fold enrichment (6-mer frequency, TF over GST control). Also, the binding signal with ETV3 is 1.13 fold enrichment (6-mer frequency, TF over GST control).
